From PubChem BioAssay
“And” between values parts separate entries of the source, which are not always exact repeats. Equal values may be shown once. The source made the active and inactive calls.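 Rule for the calls, unless noted: active = compounds whose cell count with miR-34 switched on is under 0.7 times the count with it off; inactive = the rest.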

How the values were obtained:
[1] = sensitizers of A549 cells to miR-34 induction, primary screen, imaging, A549 dox-inducible miR-34, nuclei and caspase counts (AID 1347080); details: A549 miR-34 inducible, Hoechst nuclei count, 48 h
[2] = survival rescue of mitochondrial mutant cells in low glucose, primary screen, MELAS cybrids, Rieske KO mouse fibroblasts, CellTiter-Glo (AID 1508586;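 active = mean z-score across replicates of 1.96 or higher in either the MELAS or the Rieske mutant cell line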;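 note: z relative to plate mean and SD of compound and empty wells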)
[3] = system: Hepatitis C virus NS3 helicase; experiment: HCV NS3 helicase inhibitors, primary screen, biochemical, fluorescence polarization, LOPAC1280 library (AID 687035; in the data active = inhibition above about 37%); details: Purified HCV NS3 helicase, Cy5-dT15 ssDNA binding fluorescence polarization; stronger effect = higher value; concentration not given here
[4] = Cy5 fluorescence quenching or enhancement artefacts, artefact control for HCV NS3 helicase inhibitor project, biochemical, LOPAC1280 (AID 687037; call rule not given here); details: Cy5-DNA-NS3h complex fluorescence interference counterscreen
[5] = phospholipid biosynthesis inhibitors in animal cells, primary screen, cell-based, LOPAC library, screen 4 (AID 1347384; call rule not given here); details: phospholipid biosynthesis inhibition screen, at 10 µM
[6] = viability rescue of complex I mutant cybrids, primary screen, cell-based, galactose medium, ATP luminescence (AID 1645843;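 active = z-score of at least 1.8 in each of two replicates, scored against plate mean and spread of sample wells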;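 note: positive z means more ATP and so rescue of galactose-driven cybrid death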); details: complex I mutant cybrid cells, 72 h, stronger effect = higher value
[7] = liver-stage malaria parasite growth inhibition, primary screen, cell-based, HepG2, luciferase luminescence, HepG2 viability (AID 624349; in the data active = parasite load remaining mostly below about 12%, no sharp cut-off; inactive = mostly above about 10%;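 note: 100% = mean of DMSO negative control wells on the same plate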); details: P. berghei liver stage in HepG2, luciferase luminescence, concentration not given here; parasite load remaining: stronger effect = lower value; viability: measured here: HepG2 viability without parasites
[8] = stronger effect = lower value, cell number ratio, induced over uninduced
[9] = measured here: relative caspase fold change +Dox/-Dox
[10] = measured here: total cells with miR-34 induction, stronger effect = lower value
[11] = measured here: total cells without miR-34 induction
[12] = MELAS cybrid survival, CellTiter-Glo 48 h, stronger effect = higher value
[13] = Rieske KO mouse fibroblast survival, CellTiter-Glo 72 h

Row | Structure (SMILES) | fold change [1, 8] | fold change [1, 9] | cell count [1, 10] | cell count [1, 11] | z-score [2, 12] | z-score [2, 13] | fold change ([1]; stronger effect = lower value) | inhibition [3] | fluorescence ratio (interference) [4] | outcome [5] | z-score [6] | parasite load remaining [7] | viability [7]
1 | CCCC[N+]1(C)[C@@H]2CC(OC(=O)C(CO)c3ccccc3)C[C@H]1[C@@H]1O[C@@H]12 (some centres undefined) | 0.94 (inactive) | 1.14 | 9330 | 9930 | -0.311 (inactive) | 0.426 |  |  |  |  |  |  | 
2 | CC(C)(C)[C@@]1(O)C[C@@H]2OC(=O)C[C@@]23C(=O)O[C@H]2OC(=O)C(O)C213 (some centres undefined) | 0.894 (inactive) | 1.49 | 8490 | 9500 | -0.286 (inactive) | 0.895 |  |  |  |  |  |  | 
3 | NC(CC(=O)N1CCn2c(nnc2C(F)(F)F)C1)Cc1cc(F)c(F)cc1F (centres undefined) | 0.922 (inactive) | 0.671 | 9670 | 10500 | -0.323 (inactive) | 0.499 |  |  |  |  |  |  | 
4 | CC=C(C)C(=O)NC(c1ccccc1)C(O)C(=O)OC1C[C@@]2(O)C(OC(=O)c3ccccc3)[C@@H]3[C@]4(OC(C)=O)COC4CC(O)[C@@]3(C)C(=O)C(OC(C)=O)C(=C1C)C2(C)C (some centres undefined) | 1.27 (inactive) | 0.457 | 1460 | 1150 | 1.29 (inactive) | 0.0967 |  |  |  |  |  |  | 
5 | CN1CCCCC1Cn1cc(C(=O)c2cc([N+](=O)[O-])ccc2I)c2ccccc21 (centres undefined) |  | 0.479 and 0.87 | 5220 and 6710 | 5890 and 6500 | 0.0965 (inactive) | -0.371 | 0.887 (inactive) and 1.03 (inactive) |  |  |  |  |  | 
6 | CC(=Cc1csc(C)n1)C1CC2OC2CCCC(C)C(O)C(C)C(=O)C(C)(C)C(O)CC(=O)O1 (centres undefined) | 1.08 (inactive) | 1.17 | 1520 | 1410 | 1.25 (inactive) | 0.224 |  |  |  |  |  |  | 
7 | CC(C)[C@@]12OC1C1O[C@]13[C@]1(OC1C[C@@H]1C4=C(CC[C@@]13C)C(=O)OC4)C2O (some centres undefined) | 0.989 (inactive) | 0.482 | 1650 | 1670 | 1.17 (inactive) | -0.457 |  |  |  |  |  |  | 
8 | CC1CNCCc2ccc(Cl)cc21 (centres undefined) |  | 0.645 | 8250 | 9060 | -0.213 (inactive) | -0.176 | 0.911 (inactive) |  |  |  |  |  | 
9 | CCN1C[C@]2(OC(=O)c3ccccc3NC(C)=O)CCC(OC)[C@]34C1C(C[C@H]23)[C@@]1(O)CC(OC)[C@H]2C[C@H]4[C@]1(O)C2OC (some centres undefined) |  | 0.833 | 7310 | 7680 | -0.466 (inactive) | -0.118 | 0.952 (inactive) |  |  |  |  |  | 
10 | c1cc2c(cc1C1OC[C@H]3C(c4ccc5c(c4)OCO5)OC[C@H]13)OCO2 (some centres undefined) | 0.925 (inactive) | 0.861 | 8900 | 9620 | -0.349 (inactive) | 0.747 |  |  |  |  |  |  | 
11 | COc1ccc(S(=O)(=O)N(CCO)c2ccccc2CN(C)CC=Cc2ccc(Cl)cc2)cc1 | 0.937 (inactive) | 0.634 | 5210 | 5560 | -0.474 (inactive) | -0.774 |  |  |  |  |  |  | 
12 | COc1cc(-n2c(=S)[nH]c3ccccc3c2=O)c(Cl)cc1Cl |  | 0.323 | 6620 | 7540 | 0.632 (inactive) | 1.12 | 0.878 (inactive) |  |  |  |  |  | 
13 | CCc1cc2c(s1)-n1c(C)nnc1CN=C2c1ccccc1Cl |  | 0.493 | 8260 | 8710 | -0.248 (inactive) | -0.187 | 0.948 (inactive) |  |  |  |  |  | 
14 | C=C1C[C@@H]2[C@@H](CC[C@@]3(C)C(=O)CC[C@@H]23)[C@@]2(C)C=CC(=O)C=C12 |  | 1.02 | 7640 | 7540 | -0.495 (inactive) | 0.156 | 1.01 (inactive) |  |  |  |  |  | 
15 | CN1CC[C@@]2(C)c3cc(OC(=O)Nc4ccccc4)ccc3N(C)[C@@H]12 |  | 1.22 | 10200 | 10600 |  |  | 0.963 (inactive) | -3% (inactive) | 1 (inactive) | inactive | -0.985 (inactive) |  | 
16 | NC(N)=NOCCC(N)C(=O)O (centres undefined) |  | 1.82 | 9120 | 9610 |  |  | 0.949 (inactive) | 0% (inactive) | 1.1 (inactive) | inactive | 0.49 (inactive) |  | 
17 | O=c1cccc2n1CC1CNCC2C1 (centres undefined) |  | 1.17 | 7650 | 8430 | -0.233 (inactive) | -0.215 | 0.908 (inactive) |  |  |  |  |  | 
18 | CC(=Cc1csc(C)n1)C1CC2O[C@]2(C)CCCC(C)C(O)C(C)C(=O)C(C)(C)C(O)CC(=O)O1 (some centres undefined) | 1.08 (inactive) | 0.662 | 1610 | 1500 | 1.69 (inactive) | -0.237 |  |  |  |  |  |  | 

Row | Structure (SMILES) | fold change [1, 8] | fold change [1, 9] | cell count [1, 10] | cell count [1, 11] | z-score [2, 12] | z-score [2, 13] | fold change ([1]; stronger effect = lower value) | inhibition [3] | fluorescence ratio (interference) [4] | outcome [5] | z-score [6] | parasite load remaining [7] | viability [7]
19 | O=[N+]([O-])C=Cc1ccc2c(c1)OCO2 | 0.859 (inactive) | 0.554 | 5450 | 6350 | 0.246 (inactive) | -0.259 |  |  |  |  |  |  | 
20 | Clc1ccc(C(Cn2ccnc2)OCc2ccc(Sc3ccccc3)cc2)c(Cl)c1 (centres undefined) | 0.851 (inactive) | 0.891 | 6850 | 8050 | -0.265 (inactive) | 0.16 |  |  |  |  |  |  | 
21 | Cc1cc(C(=O)CN2CCCC2)c(C)n1-c1ccc(F)cc1 |  | 0.246 | 8040 | 8840 | -0.384 (inactive) | 0.483 | 0.909 (inactive) |  |  |  |  |  | 
22 | Fc1cc(F)c2c(c1)[C@H]1C=CC[C@@H]1C(c1cccnc1)N2 (some centres undefined) | 0.966 (inactive) | 0.287 | 1650 | 1710 | 1.16 (inactive) | 0.671 |  |  |  |  |  |  | 
23 | C=CC(C)(C)c1cc2cc3c(cc2oc1=O)OC(C(C)(C)O)C3 (centres undefined) | 0.846 (inactive) | 0.587 | 5210 | 6170 | -1.27 (inactive) | 0.752 |  |  |  |  | -2.66 (inactive) |  | 
24 | C[C@]12CCC(O)CC1=CC[C@@H]1[C@H]2CC[C@]2(C)C(=O)CC[C@@H]12 (some centres undefined) |  | 0.858 | 8270 | 9530 | -0.412 (inactive) | 0.289 | 0.867 (inactive) |  |  |  |  |  | 
25 | O=c1ccc2cc(OC3OC(CO)C(O)C(O)C3O)c(O)cc2o1 (centres undefined) | 0.961 (inactive) | 0.851 | 9070 | 9440 | -0.23 (inactive) | 0.0251 |  |  |  |  |  |  | 
26 | Cc1sc2c(c1C)C(c1ccc(Cl)cc1)=NC(CC(=O)OC(C)(C)C)c1nnc(C)n1-2 (centres undefined) |  | 0.485 | 5260 | 5520 | 0.154 (inactive) | -3.85 | 0.954 (inactive) |  |  |  |  |  | 
27 | CN(C)C1C(=O)C(C(N)=O)=C(O)[C@@]2(O)C(=O)C3=C(O)c4c(O)cccc4[C@@](C)(O)[C@H]3C(O)[C@@H]12 (some centres undefined) | 0.897 (inactive) | 0.837 | 7930 | 8840 | -0.21 (inactive) | 0.479 |  |  |  |  |  |  | 
28 | CC1CC[C@@]2(OC1)O[C@H]1C[C@H]3[C@@H]4CC=C5CC(O[C@@H]6OC(CO)C(O[C@@H]7OC(C)C(O)C(O)C7O)C(O)C6O[C@@H]6OC(C)C(O)C(O)C6O)CC[C@]5(C)[C@@H]4CC[C@]3(C)[C@@H]1C2C (some centres undefined) | 0.658 (active) | 1.39 | 1180 | 1800 | 2.01 (active) | -1.08 |  |  |  |  |  |  | 
29 | C[C@H]1CN(C2CCC(C#N)(c3ccc(F)cc3)CC2)CC[C@@]1(C(=O)O)c1ccccc1 (some centres undefined) |  | 1.09 | 9640 | 11200 | 0.032 (inactive) | 0.209 | 0.857 (inactive) |  |  |  | 0.74 (inactive) | 36.7% (inactive) | 68%
30 | C[C@]12CCC(O)C[C@@H]1CC[C@@H]1[C@H]2CC[C@]2(C)C(=O)CC[C@@H]12 (some centres undefined) |  | 1.48 | 7540 | 8080 | -0.116 (inactive) | -0.417 | 0.933 (inactive) |  |  |  |  |  | 
31 | CC[C@@]1(O)C(=O)OCc2c1cc1n(c2=O)Cc2cc3c(O)cccc3nc2-1 |  | 0.873 and 1 | 1030 and 1460 | 1100 and 1430 | -1.16 (inactive) | -0.93 | 0.938 (inactive) and 1.02 (inactive) |  |  |  | -2.13 (inactive) | 25.4% (inactive) | 34%
32 | COc1cccc2ncn(Cc3cn4ccccc4n3)c(=O)c12 | 0.944 (inactive) | 1.17 | 9180 | 9730 | -0.241 (inactive) | -0.636 |  |  |  |  | -0.6 (inactive) |  | 
33 | C=C1N[C@@H](Cc2ccc3[nH]cc(CCN(C)C)c3c2)CO1 |  | 1.08 | 9100 | 11400 | 0.499 (inactive) | 0.377 | 0.795 (inactive) |  |  |  | 0.28 (inactive) | 49.1% (inactive) | 107%
34 | CCCCC(C#N)(Cn1cncn1)c1ccc(Cl)cc1 (centres undefined) |  | 1.46 | 9220 | 9830 | 0.49 (inactive) | -0.243 | 0.938 (inactive) |  |  |  | 0.815 (inactive) | 18.9% (inactive) | 67.5%
35 | C1CCN(C2CCNCC2)CC1 | 0.919 (inactive) | 0.5 | 8270 | 9000 | -1.03 (inactive) | 0.0453 |  |  |  |  | 0.44 (inactive) |  | 
